The results in this text go back to PubChem BioAssay (NCATS).

A number with no mark means an inactive call. Results filed as inconclusive are left out. The source made the active and inactive calls. Unless noted, calls come from the whole dose curve; as a rule, active = well fitted curve in the direction sought with a large enough effect; inconclusive = small, poorly fitted or top-dose-only effect, or another doubt; inactive = no such curve, though single readings can be large; an effect the other way counts as inactive or inconclusive.

Assay [1] concerns the target Cytochrome P450 1A2 (Homo sapiens) (UniProt P05177). Briefly: p450-cyp1a2 (AID 410; calls by dose curve; note: potency is the fitted concentration of half-maximal effect;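 for activity change, negative = inhibition: -100% = full effect of reference inhibitor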). As to conditions: recombinant CYP1A2, luciferin-ME demethylation, luminescence; series mostly up to 57 µM. The essentials: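 Luminescent readout of luciferin formed from Luciferin-ME by human CYP1A2; data normalized against complete inhibition by 57 uM furafylline. Enzyme 20nM, substrate 100uM at Km, 100mM KPO4 buffer, 60 min reaction at room temperature.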

Assay [2] is described as follows: NFAT Signaling Pathway (AID 444; active = well fitted curve in either direction with a large enough effect, not every such curve was filed as active;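 note: carbachol stimulus at about its EC50 of 1 µM final; % is set by controls: 0 for no effect and ±100 for the full control effect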). As to conditions: Jurkat NFAT-bla M1, carbachol, beta-lactamase ratio, 5 h; at 7.69 µM (top of the series) unless noted. In short, it runs like this: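 Read-out: CCF4 FRET ratio (460 nm/530 nm) after 1 h RT dye loading, used for %activity and AC50 from titration series. Cells: Jurkat NFAT-β-lactamase/M1 line, treated with compound plus 1 uM carbachol for 5 h, 37 °C.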

Assay [3] addresses Glucocorticoid receptor (Homo sapiens) (UniProt P04150). Briefly: GR-GFP Redistribution (AID 450;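 active = compounds whose dose series gives a full or clear partial fitted curve of increased nuclear translocation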; note: potency is the fitted concentration of half-maximal effect). As to conditions: U2OS GR-GFP nuclear translocation, laser cytometry, 2 h.
The target is the same in assay [4]. Briefly: GR-EFC Redistribution (AID 451; calls by dose curve; note: potency is the fitted concentration of half-maximal effect). As to conditions: CHO-K1 GR-EFC translocation, beta-gal luminescence, 2 h. The essentials: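 Translocation of GR-ED fusion to nuclear EA restores b-gal, read by luminescence after 1 h room-temperature detection. Engineered CHO-K1 biosensor cells, 1,000/well, exposed 2 h at 37 C to titrations up to 46 uM final.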
The target of assay [5] is Mitogen-activated protein kinase 10 (Mus musculus) (UniProt Q61831). Briefly: JNK3 AlphaScreen Assay (AID 530; active = well fitted curve in either direction with a large enough effect, not every such curve was filed as active;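 note: kinase came from lysate of stimulated human HepG2 cells; signal reports phosphorylation of biotinylated GST-cJun 1-79 at Ser73 with 10 µM ATP; % is set by controls: 0 for no effect and ±100 for the full control effect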). The note with it: JNK3 lysate, c-Jun phosphorylation; series mostly up to 57.1 µM. In short, it runs like this:
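Compound titrations were preincubated 15 minutes at room temperature with substrate, antibody and pre-activated JNK3-containing HepG2 lysate. Reactions were started with 10 uM ATP and stopped with EDTA-containing bead buffer for AlphaScreen detection.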

For assay [6], the target named is Cytochrome P450 3A4 (Homo sapiens) (UniProt P08684). Briefly: qHTS Assay for Activators of Cytochrome P450 3A4 (AID 885). Note: nearly all actives have a fitted effect of over 65% in size. The note with it: recombinant CYP3A4, Luciferin-PPXE luminescence, 60 min; series mostly up to 57.1 µM. The essentials: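 Quantitative HTS format: compounds preincubated with 20nM human CYP3A4 and Luciferin-PPXE substrate at KM, reaction started by NADPH regeneration, stopped after 60 min, luciferase luminescence read 20 min later.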
(In general: qHTS replaces the single test concentration by a dilution series.)

Assay [7] can be described thus: qHTS Assay for Identification of Small Molecule Agonists for Hypoxia Response Element Signaling Pathway (AID 914; active = well fitted activation curve with a large enough effect in the signal ratio, with a control signal flat, not every such curve was filed as active; the % refers to the signal ratio; note: potency is the fitted concentration of half-maximal effect). As to conditions: ME-180 HRE-bla reporter, beta-lactamase ratio, CoCl2, 17 h; activation: hits give high values. The essentials: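 Positive modulation of EC50 CoCl2-induced hypoxia response element signaling is measured in ME-180 cells with a beta-lactamase reporter. Compounds are titrated, incubation runs 17 hours, and %Activity derives from the blue/green ratio.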

The target in assay [8] is Dual specificity protein kinase CLK4 (Homo sapiens) (UniProt Q9HAZ1). Briefly: qHTS Assay for Inhibitors of CDC-like Kinase 4 (Kinase-Glo Assay) (AID 1770). Note: nearly all actives have a fitted effect of over 65% in size. Note: potency is the fitted concentration of half-maximal effect. The note with it: recombinant Clk4, Kinase-Glo ATP depletion luminescence; series mostly up to 66.7 µM. The essentials: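 Readout: Kinase-Glo luminescence from ATP left after a 4.5 h room-temperature reaction of 25 nM Clk4 with 100 uM RS peptide and 1 uM ATP (final). Buffer: 25 mM Tris pH 7.5, 10 mM MgCl2.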

The target is the same in assay [9]. Briefly: qHTS Assay for Inhibitors of CDC-like Kinase 4 (ADP-Glo Assay) (AID 1771). Note: nearly all actives have a fitted effect of over 70% in size. Note: potency is the fitted concentration of half-maximal effect. The note with it: recombinant CLK4, ADP-Glo luminescence; series mostly up to 80 µM. The essentials: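 Luminescence from ADP-Glo reports ADP produced by 25 nM Clk4 acting on 100 uM RS repeat peptide with 1 uM ATP over 1 hr at room temperature; residual ATP is depleted before ADP is converted to ATP for detection.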

Assay [10] has the same target. Briefly: qHTS Assay for Inhibitors of CDC-like Kinase 4 (ADP-FP Assay) (AID 1795). Note: % is set by controls: 0 for no effect and ±100 for the full control effect; nearly all actives have a fitted effect of over 60% in size. As to conditions: Transcreener ADP fluorescence polarization; series mostly up to 50 µM. The essentials: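 FP readout: Orange Transcreener ADP2 tracer (4 nM) plus ADP antibody, read after 30 min at room temperature. Kinase step: 6.25 nM Clk4, 100 uM RS peptide, 1 uM ATP, pH 7.5, 1 h.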

Assay [11] concerns the target Ubiquitin carboxyl-terminal hydrolase 1 (Homo sapiens) (UniProt O94782). Briefly: Inhibitors of USP1/UAF1: Pilot qHTS (AID 504865).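 Note: rhodamine fluorescence freed from ubiquitin-rhodamine substrate followed over time; top concentration of the series differs between compounds; % is set by controls: 0 for no effect and ±100 for the full control effect; nearly all actives have a fitted effect of over 35% in size.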 As to conditions: purified USP1/UAF1, Ub-rhodamine cleavage fluorescence; series mostly up to 54.9 µM. In short, it runs like this:
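1nM USP1/UAF1 + cpd, 15 min RT; start w/ Ub-Rho 150nM final; kinetic FL 480/540 nm, 6 reads q60 s. Buffer 50mM HEPES pH 7.8, 0.5mM EDTA, 1mM TCEP, 0.01% Tween-20, 0.1 mg/ml BSA.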

Assay [12] is described as follows: Primary qHTS for small molecule stabilizers of the endoplasmic reticulum resident proteome: Secreted ER Calcium Modulated Protein (SERCaMP) assay (AID 1508630). Note: % is set by controls: 0 for no effect and ±100 for the full control effect. As to conditions: SH-SY5Y GLuc-SERCaMP (Gaussia luciferase released on ER calcium loss) secretion, thapsigargin, luminescence; series mostly up to 38.4 µM. The essentials:
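GLuc-SERCaMP-expressing SH-SY5Y cells, pretreated 16 h with compound, are challenged with thapsigargin to empty ER calcium stores; after 4 h, coelenterazine is added directly to the medium and luminescence is imaged.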

The target of assay [13] is Lysosomal acid glucosylceramidase (Homo sapiens) (UniProt P04062). Briefly: Glucocerebrosidase-p2 (AID 348; in the data active = potency below about 10 µM; note: potency is the fitted concentration of half-maximal effect). The note with it: purified GBA, blue fluorogenic substrate, 40 min. In short, it runs like this: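 Compounds titrated from 0.6 nM upwards against 0.2 nM enzyme in pH 5.9 citric acid/KH2PO4, taurocholate, tween-20; blue fluorogenic substrate 80 uM, 40 min room temperature, stopped and read Ex 365/Em 440 for AC50.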

The nature of assay [14]: AP1 Signaling Pathway (AID 357; active = well fitted curve in either direction with a large enough effect, not every such curve was filed as active; note: % is set by controls: 0 for no effect and ±100 for the full control effect). The note with it: ME-180 AP-1-bla reporter, EGF-induced, beta-lactamase ratio, 5 h; at 7.69 µM (top of the series) unless noted. In short, it runs like this: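 A ratiometric CCF4 readout (405 nm excitation; 460 and 530 nm emission) quantified AP-1-driven beta-lactamase in ME-180 cells after 5 h with compound and EC50 EGF; AC50 values were derived for activators and inhibitors.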

Assay [15] is described as follows: Stat Signaling Pathway (AID 446; active = well fitted curve in either direction with a large enough effect, not every such curve was filed as active). As to conditions: ME-180 (cervical carcinoma) SIE beta-lactamase reporter, IL-6 stimulated, 5 h; at 7.69 µM (top of the series) unless noted. In short, it runs like this: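 IL-6/STAT signaling read in ME-180 cells via an SIE beta-lactamase reporter. Stimulus was 40 pM IL-6 (its AC50) for 5 hrs, so both activation and inhibition register.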
The target of assay [16] is 3',5'-cyclic-AMP phosphodiesterase 4B (Homo sapiens) (UniProt Q07343). Briefly: qHTS Assay for Inhibitors of PDE-IV (AID 607; active = well fitted activation curve with a large enough effect in the main read-out, with a control signal flat, not every such curve was filed as active; note: % of control where 0% means no effect). The note with it: HEK293 ACTOne CNG channel cells, membrane potential fluorescence; series mostly up to 22.9 µM. The essentials: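 Live HEK293 cells with a modified cyclic nucleotide-gated (CNG) channel report intracellular cAMP via membrane-potential dye fluorescence (ex 535/em 590 nm). Endogenous PDE-IV was targeted. Compounds were tested at up to 22.9 uM final; RO 20-1724 100 uM served as control.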

In assay [17] the target is Cytochrome P450 3A4 (Homo sapiens) (UniProt P08684). Briefly: qHTS Assay for Inhibitors and Substrates of Cytochrome P450 3A4 (AID 884). Note: potency is the fitted concentration of half-maximal effect; nearly all actives have a fitted effect of over 50% in size. As to conditions: recombinant CYP3A4, Luciferin-PPXE luminescence; series mostly up to 57.1 µM. The essentials:
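20 nM human CYP3A4 with 25 uM Luciferin-PPXE (at KM) in 200 mM KPO4, preincubated 10 min with compound; NADPH regeneration started a 60 min RT reaction. Luciferin detected by luminescence, normalized to 57 uM ketoconazole as full inhibition.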

Glucocorticoid receptor (Homo sapiens), sequence (P04150 whole entry, looked up, the tested form may be a part): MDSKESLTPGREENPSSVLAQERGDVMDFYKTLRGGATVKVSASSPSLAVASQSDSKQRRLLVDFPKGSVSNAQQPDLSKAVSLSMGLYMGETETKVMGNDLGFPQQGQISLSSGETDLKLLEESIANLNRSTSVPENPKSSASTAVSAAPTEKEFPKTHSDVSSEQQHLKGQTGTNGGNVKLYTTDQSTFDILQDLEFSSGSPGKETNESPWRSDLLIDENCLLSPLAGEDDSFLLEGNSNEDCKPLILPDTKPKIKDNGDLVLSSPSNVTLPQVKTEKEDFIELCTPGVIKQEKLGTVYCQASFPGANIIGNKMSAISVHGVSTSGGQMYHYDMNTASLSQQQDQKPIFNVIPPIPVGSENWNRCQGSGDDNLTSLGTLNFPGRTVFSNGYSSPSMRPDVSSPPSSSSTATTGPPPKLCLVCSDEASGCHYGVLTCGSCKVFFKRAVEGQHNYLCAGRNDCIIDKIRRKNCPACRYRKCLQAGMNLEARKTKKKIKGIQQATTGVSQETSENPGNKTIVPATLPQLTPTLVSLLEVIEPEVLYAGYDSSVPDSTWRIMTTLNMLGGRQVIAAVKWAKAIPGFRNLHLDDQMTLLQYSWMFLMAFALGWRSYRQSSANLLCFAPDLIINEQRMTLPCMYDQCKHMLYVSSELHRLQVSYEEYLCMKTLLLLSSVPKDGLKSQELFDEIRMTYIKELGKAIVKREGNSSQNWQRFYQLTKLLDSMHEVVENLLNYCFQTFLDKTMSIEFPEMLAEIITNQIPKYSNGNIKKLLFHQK
Cytochrome P450 1A2 (Homo sapiens), sequence (P05177 whole entry, looked up): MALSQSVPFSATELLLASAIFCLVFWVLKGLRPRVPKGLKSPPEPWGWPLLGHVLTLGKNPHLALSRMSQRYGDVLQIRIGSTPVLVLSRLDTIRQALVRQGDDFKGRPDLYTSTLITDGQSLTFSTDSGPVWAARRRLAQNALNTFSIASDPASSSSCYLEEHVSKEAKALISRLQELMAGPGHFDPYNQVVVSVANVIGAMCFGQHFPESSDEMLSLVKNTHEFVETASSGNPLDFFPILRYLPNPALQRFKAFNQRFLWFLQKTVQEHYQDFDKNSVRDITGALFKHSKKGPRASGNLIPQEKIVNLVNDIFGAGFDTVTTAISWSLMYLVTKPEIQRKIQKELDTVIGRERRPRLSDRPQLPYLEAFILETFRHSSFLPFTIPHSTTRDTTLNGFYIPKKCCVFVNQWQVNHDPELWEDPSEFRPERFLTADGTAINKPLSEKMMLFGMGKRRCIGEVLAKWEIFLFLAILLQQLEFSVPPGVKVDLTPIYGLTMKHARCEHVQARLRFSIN
Dual specificity protein kinase CLK4 (Homo sapiens), sequence (Q9HAZ1 whole entry, looked up): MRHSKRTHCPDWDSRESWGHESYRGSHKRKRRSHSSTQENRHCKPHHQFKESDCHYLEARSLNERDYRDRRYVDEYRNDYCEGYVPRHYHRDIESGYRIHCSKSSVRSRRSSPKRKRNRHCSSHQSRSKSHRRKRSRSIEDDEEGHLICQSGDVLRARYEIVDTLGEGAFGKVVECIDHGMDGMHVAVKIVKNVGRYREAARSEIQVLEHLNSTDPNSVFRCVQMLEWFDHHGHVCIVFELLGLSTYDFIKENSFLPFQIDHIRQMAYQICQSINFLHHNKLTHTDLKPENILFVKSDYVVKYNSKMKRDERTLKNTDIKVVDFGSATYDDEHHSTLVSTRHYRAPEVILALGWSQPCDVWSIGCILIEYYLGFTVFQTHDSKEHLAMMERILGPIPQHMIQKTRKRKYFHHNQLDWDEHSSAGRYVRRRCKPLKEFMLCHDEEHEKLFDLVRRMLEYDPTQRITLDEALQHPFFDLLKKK
Lysosomal acid glucosylceramidase (Homo sapiens), sequence (P04062 whole entry, looked up): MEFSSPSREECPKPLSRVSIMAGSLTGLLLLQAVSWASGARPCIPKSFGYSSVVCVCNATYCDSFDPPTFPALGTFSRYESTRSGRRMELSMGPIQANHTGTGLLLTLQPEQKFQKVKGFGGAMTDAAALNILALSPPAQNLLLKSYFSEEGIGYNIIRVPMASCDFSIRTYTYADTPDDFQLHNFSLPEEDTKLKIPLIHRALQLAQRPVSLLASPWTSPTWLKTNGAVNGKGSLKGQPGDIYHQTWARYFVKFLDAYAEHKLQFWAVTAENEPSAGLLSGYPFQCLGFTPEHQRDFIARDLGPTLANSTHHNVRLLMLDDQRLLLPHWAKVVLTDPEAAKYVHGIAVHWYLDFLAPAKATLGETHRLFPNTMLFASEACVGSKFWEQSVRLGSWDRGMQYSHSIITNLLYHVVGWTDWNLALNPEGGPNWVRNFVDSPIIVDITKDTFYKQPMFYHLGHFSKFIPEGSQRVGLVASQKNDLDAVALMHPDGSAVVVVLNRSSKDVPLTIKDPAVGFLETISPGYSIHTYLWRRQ
Ubiquitin carboxyl-terminal hydrolase 1 (Homo sapiens), sequence (O94782 whole entry, looked up): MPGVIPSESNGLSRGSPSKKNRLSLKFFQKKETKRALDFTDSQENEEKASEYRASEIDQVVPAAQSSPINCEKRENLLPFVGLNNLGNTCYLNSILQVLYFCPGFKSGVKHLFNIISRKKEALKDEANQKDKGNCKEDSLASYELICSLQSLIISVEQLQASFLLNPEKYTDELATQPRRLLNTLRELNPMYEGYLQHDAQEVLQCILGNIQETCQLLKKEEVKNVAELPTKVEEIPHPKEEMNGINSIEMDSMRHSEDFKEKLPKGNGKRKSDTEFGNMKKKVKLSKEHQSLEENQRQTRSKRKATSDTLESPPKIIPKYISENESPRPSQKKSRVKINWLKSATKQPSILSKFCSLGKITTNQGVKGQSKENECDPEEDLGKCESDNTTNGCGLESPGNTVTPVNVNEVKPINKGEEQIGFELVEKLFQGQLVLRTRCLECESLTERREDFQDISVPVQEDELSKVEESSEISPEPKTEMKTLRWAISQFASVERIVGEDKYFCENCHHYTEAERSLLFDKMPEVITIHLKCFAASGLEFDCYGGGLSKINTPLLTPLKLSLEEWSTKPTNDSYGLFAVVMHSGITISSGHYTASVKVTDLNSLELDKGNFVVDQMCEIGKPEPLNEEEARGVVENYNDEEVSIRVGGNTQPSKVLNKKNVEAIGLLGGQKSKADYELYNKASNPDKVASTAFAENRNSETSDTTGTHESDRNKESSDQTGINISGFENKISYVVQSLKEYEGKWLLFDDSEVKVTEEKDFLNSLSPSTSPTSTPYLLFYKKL
Cytochrome P450 3A4 (Homo sapiens), sequence (P08684 whole entry, looked up): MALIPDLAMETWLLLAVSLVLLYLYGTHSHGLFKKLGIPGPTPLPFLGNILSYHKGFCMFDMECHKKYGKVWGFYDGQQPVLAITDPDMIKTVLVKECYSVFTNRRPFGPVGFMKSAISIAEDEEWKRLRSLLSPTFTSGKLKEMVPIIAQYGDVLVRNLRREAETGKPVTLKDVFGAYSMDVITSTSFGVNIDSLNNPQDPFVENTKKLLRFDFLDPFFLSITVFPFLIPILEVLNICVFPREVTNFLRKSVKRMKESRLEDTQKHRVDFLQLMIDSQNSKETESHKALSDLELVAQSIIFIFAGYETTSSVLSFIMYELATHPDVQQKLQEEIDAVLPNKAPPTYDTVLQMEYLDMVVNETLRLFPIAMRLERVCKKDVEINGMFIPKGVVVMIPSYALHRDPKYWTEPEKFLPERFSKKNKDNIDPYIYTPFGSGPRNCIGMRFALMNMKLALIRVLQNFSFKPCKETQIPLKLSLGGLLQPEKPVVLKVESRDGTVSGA
3',5'-cyclic-AMP phosphodiesterase 4B (Homo sapiens), sequence (Q07343 whole entry, looked up): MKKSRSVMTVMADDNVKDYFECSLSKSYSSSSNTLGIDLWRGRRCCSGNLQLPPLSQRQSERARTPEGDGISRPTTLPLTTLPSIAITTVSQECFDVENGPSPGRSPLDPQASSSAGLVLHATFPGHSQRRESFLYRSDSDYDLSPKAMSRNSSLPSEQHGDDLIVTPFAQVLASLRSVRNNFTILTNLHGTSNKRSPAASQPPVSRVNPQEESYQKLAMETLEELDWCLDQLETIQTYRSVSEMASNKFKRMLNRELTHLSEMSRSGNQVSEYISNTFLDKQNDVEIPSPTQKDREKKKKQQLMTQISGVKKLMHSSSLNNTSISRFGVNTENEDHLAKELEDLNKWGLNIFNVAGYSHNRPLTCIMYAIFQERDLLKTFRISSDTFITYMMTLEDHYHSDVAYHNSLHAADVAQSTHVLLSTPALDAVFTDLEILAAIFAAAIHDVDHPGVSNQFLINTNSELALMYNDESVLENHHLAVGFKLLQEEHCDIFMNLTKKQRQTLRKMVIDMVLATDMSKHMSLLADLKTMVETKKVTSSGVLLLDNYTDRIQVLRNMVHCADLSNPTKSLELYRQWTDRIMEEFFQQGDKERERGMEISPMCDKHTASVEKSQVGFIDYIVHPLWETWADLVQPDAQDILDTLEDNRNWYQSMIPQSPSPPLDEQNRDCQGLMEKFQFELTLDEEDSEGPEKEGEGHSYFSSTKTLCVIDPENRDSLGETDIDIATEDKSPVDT

Regarding `CCNc1ncc2nc(-c3ccc(OC)cc3)c(=O)n(Cc3cccs3)c2n1`, the Potency in [1] was 0.631 µM (active); in [3] it was more than 9.22 µM; in assay [4] it was more than 46 µM; in assay [7], 3.16 µM (active). Further, the activity change, negative = inhibition in [2] is 2.94%. The Potency result in assay [5], in assay [6], in assay [8], in [9], in [10] and in assay [11] was “inactive” in each case. Besides, the outcome in [12] was inactive.

For the molecule `CN(Cc1ccco1)c1nc(-c2ccoc2)nc2ccccc12`, the Potency was more than 11.4 µM in assay [13], 0.398 µM (active) in assay [1], more than 46 µM in [3] and more than 46 µM in [4]. For the same molecule, the activity change, negative = inhibition was -25.1% in [14] and -18.3% in assay [2]. Moreover, the activity, negative = inhibition in [15] is -4.21%. In addition, the Potency result in assay [5], in assay [6], in assay [8], in [9] and in assay [11] was “inactive” each time. In assay [12], the result was inactive.

Turning to `CN(C)c1ncc2nc(-c3cc(F)cc(F)c3)c(=O)n(Cc3ccc(F)cc3)c2n1`, the Potency entry in assay [1], in assay [5], in assay [16], in assay [6], in assay [8] and in assay [9] was “inactive” each time. Further, the Potency result in [10] and in assay [11] was “inactive” each time. In addition, the results for the Potency in assay [3], in [4] and in [7] were more than 46 µM, more than 46 µM and 3.16 µM (active), respectively. Further, the result in assay [12] was inactive.

For the molecule `CCNc1ncc2nc(-c3cccc(C#N)c3)c(=O)n(Cc3cccc(OC)c3)c2n1`, the activity change, negative = inhibition is -6.16% in [14] and -14.9% in assay [2]. Also, in assay [15], the activity, negative = inhibition is -8.97%. The Potency in [3] was more than 9.22 µM; in assay [4], more than 46 µM. The Potency entry in [5], in [16], in [8], in assay [9], in [10] and in assay [11] was “inactive” in each case. In assay [12], the result was inactive.

Take `CN(C)c1ncc2nc(-c3cc(F)cc(F)c3)c(=O)n(CCc3ccccc3)c2n1`: the Potency result in [1], in assay [16], in assay [8], in [9], in assay [10] and in [11] was “inactive” in each case. In addition, the Potency in assay [3] is more than 9.22 µM; in assay [7] it was 2.51 µM (active). Besides, the result in assay [12] was inactive.

On to `Cc1cnc(CNc2ncncc2-c2ccoc2)cn1`, for which the Potency in assay [13] is more than 11.4 µM; in [1], 12.6 µM (active); in assay [3], more than 46 µM; in [4] it was more than 46 µM; in assay [17] it was 2 µM (active). Besides, the activity change, negative = inhibition in assay [14] was 0.489%; in assay [2], -1.22%. Moreover, the activity, negative = inhibition in assay [15] was 3.39%. The Potency entry in [5], in assay [16], in assay [6], in assay [8], in assay [9] and in assay [11] was “inactive” in each case. Also, in assay [12], the result was inactive.

With `Cc1cnc(CNc2ccnc(-c3cccc(C#N)c3)n2)cn1`, the Potency is more than 11.4 µM in [13]; 1.26 µM (active) in [1]; more than 46 µM in [3]; more than 46 µM in [4]; 22.4 µM (active) in assay [8]; 15.8 µM (active) in [9]. Also, the activity change, negative = inhibition in [14] was -12.1%; in assay [2] it was 16.3%. Further, the activity, negative = inhibition in [15] was 6.8%. The Potency result in assay [5], in assay [16], in assay [6] and in [11] was “inactive” in each case. The outcome in [12] was inactive.
